Data on 25 compounds can be found in PubChem BioAssay (EPA / NIEHS).

A short description of assay [1]: ATG_CRE_CIS: Attagene CIS-FACTORIAL HepG2 Assay for human cAMP Responsive Element (CRE) binding protein 3 (AID 2282926). As to conditions: HepG2 CRE cis-reporter, Attagene multiplexed mRNA; actives raise or lower the signal. The essentials:
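Induced reporter mRNA from a CRE cis element, measured in HepG2 among many multiplexed units at 24 h. Detection used RT-PCR plus capillary electrophoresis of fluorescent fragments; DMSO served as negative control.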

The target in assay [2] is CCAAT/enhancer-binding protein beta (Homo sapiens) (UniProt P17676). Briefly: ATG_C_EBP_CIS: Attagene CIS-FACTORIAL HepG2 Assay for human CCAAT/Enhancer Binding Protein (C/EBP) beta (AID 2282927). To be noted: HepG2 Attagene cis-factorial transcription factor reporter; actives raise or lower the signal. In short, it runs like this: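 Endogenous C/EBPb-driven reporter transcripts measured in transfected human HepG2 cells at 24 h via RT-PCR and capillary electrophoresis of labelled fragments. Activity fitted in both directions relative to DMSO baseline.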
CCAAT/enhancer-binding protein beta (Homo sapiens), sequence (P17676 whole entry, looked up, the tested form may be a part): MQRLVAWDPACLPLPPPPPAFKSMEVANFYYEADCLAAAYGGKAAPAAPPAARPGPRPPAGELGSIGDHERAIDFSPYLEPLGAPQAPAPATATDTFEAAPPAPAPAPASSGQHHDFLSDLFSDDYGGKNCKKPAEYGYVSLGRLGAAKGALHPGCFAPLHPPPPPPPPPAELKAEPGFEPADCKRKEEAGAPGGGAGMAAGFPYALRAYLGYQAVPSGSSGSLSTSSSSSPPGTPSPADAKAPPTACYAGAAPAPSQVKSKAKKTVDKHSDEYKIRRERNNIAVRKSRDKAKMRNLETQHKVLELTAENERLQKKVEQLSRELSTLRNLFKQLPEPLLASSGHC

Assay [3] is described as follows: ATG_CMV_CIS: Attagene CIS-FACTORIAL HepG2 Assay for human CMV (Internal Marker) (AID 2282928).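 Also: endpoint acts as a background internal control marker rather than a target.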 As to conditions: HepG2 CMV promoter reporter, transcription factor profiling; actives raise or lower the signal. The essentials: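 24 h chemical treatment, HepG2 with transient multi-reporter transfection; RNA → oligo(dT) RT → PCR → 6-FAM extension → HpaI digest → CE fluorescence. Bidirectional fit, DMSO negative control.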

Assay [4] is described as follows: ATG_DR4_LXR_CIS: Attagene CIS-FACTORIAL HepG2 Assay for human Liver X Receptor (LXR), DR4 submotif (AID 2282929). As to conditions: HepG2 Attagene DR4 cis-reporter, mRNA transcription; actives raise or lower the signal. The essentials: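 HepG2 cells were transiently transfected with multiple cis-regulated reporter units and dosed for 24 hours. The DR4 reporter mRNA was quantified by RT-PCR, 6-FAM labelling and capillary electrophoresis. Bidirectional fits used DMSO as baseline.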

The target of assay [5] is Aryl hydrocarbon receptor (Homo sapiens) (UniProt P35869). Briefly: ATG_Ahr_CIS: Attagene CIS-FACTORIAL HepG2 Assay for human Aryl Hydrocarbon Receptor (Ahr) (AID 2282930). As to conditions: HepG2 AhR cis-factorial reporter transcription; actives raise or lower the signal. In short, it runs like this: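 Reporter mRNA levels, quantified by RT-PCR and fluorescent capillary electrophoresis, reflect endogenous AhR transcriptional activity in HepG2 cells carrying transfected cis-promoter reporter constructs. Readout at 24 h post-dose; gain or loss fitted against DMSO baseline.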
Aryl hydrocarbon receptor (Homo sapiens), sequence (P35869 whole entry, looked up): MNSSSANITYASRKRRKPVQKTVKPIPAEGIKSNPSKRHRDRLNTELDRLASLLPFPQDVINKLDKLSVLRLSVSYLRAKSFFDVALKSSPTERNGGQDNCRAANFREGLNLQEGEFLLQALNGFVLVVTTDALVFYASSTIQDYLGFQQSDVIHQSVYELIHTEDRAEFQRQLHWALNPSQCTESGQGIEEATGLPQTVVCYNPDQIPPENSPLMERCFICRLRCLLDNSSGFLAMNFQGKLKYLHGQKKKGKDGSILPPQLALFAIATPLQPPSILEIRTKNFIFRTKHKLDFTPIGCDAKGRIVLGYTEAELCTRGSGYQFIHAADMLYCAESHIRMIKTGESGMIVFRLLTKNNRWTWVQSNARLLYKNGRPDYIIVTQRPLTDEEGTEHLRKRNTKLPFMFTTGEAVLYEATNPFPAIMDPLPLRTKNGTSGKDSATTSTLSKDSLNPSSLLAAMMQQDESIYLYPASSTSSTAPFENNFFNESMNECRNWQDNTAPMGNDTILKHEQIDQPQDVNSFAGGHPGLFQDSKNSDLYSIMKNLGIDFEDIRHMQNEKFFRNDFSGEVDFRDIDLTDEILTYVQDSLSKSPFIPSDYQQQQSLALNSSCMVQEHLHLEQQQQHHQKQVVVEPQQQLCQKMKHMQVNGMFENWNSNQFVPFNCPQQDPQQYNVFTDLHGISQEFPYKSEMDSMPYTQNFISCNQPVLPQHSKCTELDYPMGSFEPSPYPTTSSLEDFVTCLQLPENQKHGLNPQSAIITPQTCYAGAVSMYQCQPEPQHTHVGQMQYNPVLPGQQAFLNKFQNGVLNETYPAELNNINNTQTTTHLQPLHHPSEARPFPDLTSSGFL

Assay [6] in a line: ATG_AP_1_CIS: Attagene CIS-FACTORIAL HepG2 Assay for human Activator Protein 1 (AP-1) (AID 2282931). As to conditions: HepG2 Attagene cis-factorial AP-1 reporter mRNA; actives raise or lower the signal. The essentials:
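HepG2 cells transiently transfected with cis-element-driven reporter transcription units, dosed for 24 hours. Reporter mRNA measured by RT-PCR, 6-FAM labelling, HpaI digestion and capillary electrophoresis. Bidirectional fitting against DMSO baseline.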

The nature of assay [7]: ATG_AP_2_CIS: Attagene CIS-FACTORIAL HepG2 Assay for human Activator Protein 2 (AP-2) (AID 2282932). As to conditions: HepG2 AP-2 cis-reporter, Attagene transcription factor profiling; actives raise or lower the signal. In short, it runs like this:
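Endogenous transcription factor activity is reported through transfected multiplex reporter constructs in HepG2, after 24 h of compound exposure. Transcripts were quantified by RT-PCR and capillary electrophoresis of fluorescent fragments. Bidirectional fit against DMSO.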

Assay [8] can be described thus: ATG_BRE_CIS: Attagene CIS-FACTORIAL HepG2 Assay for human Bone Morphogenetic Protein (BMP) Response Element (BRE) (AID 2282933). To be noted: HepG2 BMP response element reporter, Attagene transcription factor profiling; actives raise or lower the signal. In short, it runs like this:
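Multiplexed cis-reporter assay, HepG2, 24 h exposure. mRNA from reporter units quantified via RT-PCR/CE; DMSO baseline; bidirectional curve fit.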

Assay [9] addresses Retinoic acid receptor alpha (Homo sapiens) (UniProt P10276). Briefly: ATG_DR5_RAR_CIS: Attagene CIS-FACTORIAL HepG2 Assay for human Retinoic Acid Receptor Alpha (RARE), DR5 submotif (AID 2282934).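 As to AC50: reporter responds to endogenous RAR alpha beta and gamma in HepG2 not RARA alone.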 As to conditions: HepG2 Attagene cis-factorial RARE DR5 reporter, mRNA; actives raise or lower the signal. The essentials: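 Reporter transcripts from a DR5-regulated unit, measured via RT-PCR plus capillary electrophoresis, reflect endogenous RAR activity in transiently transfected human HepG2 liver cells. Exposure lasted 24 h; gain or loss of signal scored against DMSO.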

Assay [10] deals with Transcription factor E2F1 (Homo sapiens) (UniProt Q01094). Briefly: ATG_E2F_CIS: Attagene CIS-FACTORIAL HepG2 Assay for human E2F Transcription Factor 1 (AID 2282935). As to conditions: HepG2 Attagene cis-reporter, E2F reporter RNA transcripts; actives raise or lower the signal. The essentials:
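Gain or loss of reporter transcript, fitted against DMSO, reflects E2F1-driven transcription. Transiently transfected HepG2 dosed 24 h before RNA isolation. Quantified by fluorescent RT-PCR products separated by capillary electrophoresis.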

Activity calls are given as the source filed them. The calls were made as follows: active = hit-call score of the fitted dose curve at least 0.9, where 1 is the maximum; inactive = score below 0.9.

Transcription factor E2F1 (Homo sapiens), sequence (Q01094 whole entry, looked up): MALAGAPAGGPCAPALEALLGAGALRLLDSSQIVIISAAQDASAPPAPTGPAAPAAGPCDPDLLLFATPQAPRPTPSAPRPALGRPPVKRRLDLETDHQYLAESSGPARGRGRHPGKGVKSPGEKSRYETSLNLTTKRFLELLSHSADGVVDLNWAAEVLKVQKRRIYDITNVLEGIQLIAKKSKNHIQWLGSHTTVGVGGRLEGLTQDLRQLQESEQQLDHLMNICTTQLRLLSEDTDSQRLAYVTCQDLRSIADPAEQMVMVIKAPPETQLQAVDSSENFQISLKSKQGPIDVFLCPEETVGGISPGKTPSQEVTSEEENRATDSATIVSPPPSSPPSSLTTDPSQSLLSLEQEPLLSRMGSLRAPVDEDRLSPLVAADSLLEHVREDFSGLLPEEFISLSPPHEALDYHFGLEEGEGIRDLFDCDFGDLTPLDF
Retinoic acid receptor alpha (Homo sapiens), sequence (P10276 whole entry, looked up): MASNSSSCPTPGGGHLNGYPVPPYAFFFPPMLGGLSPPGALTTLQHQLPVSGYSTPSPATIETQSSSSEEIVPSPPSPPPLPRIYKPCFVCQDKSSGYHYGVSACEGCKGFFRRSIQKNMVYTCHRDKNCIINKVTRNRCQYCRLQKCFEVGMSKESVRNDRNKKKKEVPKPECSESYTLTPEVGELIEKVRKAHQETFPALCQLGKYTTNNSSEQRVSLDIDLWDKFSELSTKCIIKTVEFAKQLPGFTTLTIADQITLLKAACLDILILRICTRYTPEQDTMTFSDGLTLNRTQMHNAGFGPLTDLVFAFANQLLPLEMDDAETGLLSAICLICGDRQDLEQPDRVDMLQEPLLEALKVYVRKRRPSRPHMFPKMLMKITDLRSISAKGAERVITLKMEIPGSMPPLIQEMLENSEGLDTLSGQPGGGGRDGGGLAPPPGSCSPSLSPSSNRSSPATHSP

For `C=CCCCCCCCCC(=O)OCCCC`, the result in [1], in [2], in assay [3], in assay [4], in assay [5] and in [6] was inactive. For the same compound, the call in assay [7], in assay [8] and in assay [9] was inactive.
As to `OCCCS`, the outcome in assay [1], in [2], in assay [3], in [4], in assay [5] and in assay [6] was inactive. Besides, the result in [7], in [8] and in assay [9] was inactive.
Regarding `Nc1ccc2cc3ccccc3cc2c1`, the call in assay [1], in assay [2], in assay [3], in assay [4], in assay [5] and in [6] was inactive. Besides, the compound was classed as inactive in assay [7], in assay [8] and in [9].
Turning to `C=CC(C)(CCC=C(C)C)OC(=O)CC(C)C` (stereo not drawn), the outcome in assay [1], in assay [2], in assay [5], in [7], in [8] and in [9] was inactive. Besides, the compound was called inactive in assay [10]. In addition, the AC50 – broadly, the concentration giving half of the maximal activity seen – in assay [3] was 75.3 µM (active); in assay [4], 133 µM (active); in assay [6], 119 µM (active).
With `CCOC(=O)Cc1cccc2ccccc12`, the call in [1], in [2], in [3], in [4], in assay [5] and in [6] was inactive. Besides, the result in assay [7] and in [8] was inactive. For the same compound, the AC50 in assay [9] is 39.5 µM (active).
Regarding `O=C1Nc2ccccc2C1(c1ccc(O)cc1)c1ccc(O)cc1`, the AC50 in assay [1] is 23.9 µM (active); in [3] it was 136 µM (active); in assay [4], 36.7 µM (active); in [5] it was 166 µM (active); in assay [6] it was 162 µM (active); in assay [7], 44.8 µM (active). For the same compound, the result in [2], in [8] and in assay [9] was inactive.
Regarding `CC(C)=CC1CC(C)CCO1` (stereo not drawn), the result in [1], in assay [2], in assay [3], in assay [4], in [5] and in assay [6] was inactive. For the same compound, the compound was called inactive in [7], in assay [8] and in assay [9].
Take `O=C1CC2CC1C1CCCC21` (stereo not drawn): the outcome in [1], in assay [2], in [3], in [4], in [5] and in assay [6] was inactive. Further, the compound was called inactive in assay [7], in [8], in assay [9] and in assay [10].
In the case of `CCCCCCC(O)CO` (stereo not drawn), the compound was classed as inactive in assay [1], in assay [2], in assay [3], in [4], in assay [5] and in assay [6]. Moreover, the call in assay [7], in assay [8], in assay [9] and in assay [10] was inactive.
For the compound `OCCc1ccncc1`, the compound was called inactive in [1], in assay [2], in assay [3], in [4], in assay [5] and in assay [6]. Besides, the compound was called inactive in assay [7], in assay [8], in [9] and in assay [10].
Consider `C=COCCCC`, for which the call in assay [1], in assay [2], in assay [3], in [4], in [5] and in assay [6] was inactive. Besides, the call in [7], in [8] and in assay [9] was inactive.
For `CCOc1nc(F)cc2nc(S(=O)(=O)Nc3c(Cl)cccc3C(=O)OC)nn12`, the result in [1], in assay [2], in assay [3], in [4], in assay [5] and in assay [6] was inactive. In addition, the outcome in assay [7], in assay [8], in assay [9] and in [10] was inactive.
In the case of `CC(CC=O)CCCC(C)(C)O` (stereo not drawn), the compound was called inactive in assay [1], in assay [2], in [3], in assay [4], in [5] and in assay [6]. The outcome in assay [7], in assay [8], in assay [9] and in assay [10] was inactive.
With `CC(C)(C)c1ccc(-c2ccc(C(C)(C)C)cc2)cc1`, the compound was called inactive in [1], in assay [2], in [4], in assay [5], in [6] and in assay [7]. In addition, the call in assay [8], in assay [9] and in assay [10] was inactive. In addition, the AC50 in [3] is 51.8 µM (active).
As for `COc1ccc2nc(N)sc2c1`, the result in assay [1], in assay [2], in assay [3], in assay [4], in assay [6] and in assay [7] was inactive. Moreover, the result in assay [8], in assay [9] and in [10] was inactive. Also, the half-maximal activity concentration (AC50) in assay [5] was 3.17 µM (active).
For the compound `C[C@]12CCC(=O)C=C1CC[C@@H]1[C@@H]2C(=O)C[C@@]2(C)[C@H]1CC[C@]2(O)C(=O)CO`, the outcome in assay [1], in assay [2], in assay [3], in [4], in assay [5] and in assay [6] was inactive. The compound was called inactive in assay [7], in assay [8], in assay [9] and in assay [10].
Consider `CC(=O)OCCC1CCCCC1`, for which the compound was classed as inactive in assay [1], in [2], in [3], in assay [4], in [5] and in assay [6]. Also, the result in [7], in assay [8], in assay [9] and in assay [10] was inactive.
For the compound `Cc1cc(C)c(C)cc1C`, the compound was classed as inactive in assay [1], in [2], in [3], in assay [4], in assay [5] and in [6]. Further, the call in assay [7], in [8], in assay [9] and in [10] was inactive.
As to `CCN(Cc1cccc(S(=O)(=O)O)c1)c1ccc(C(=C2C=CC(=[N+](CC)Cc3cccc(S(=O)(=O)[O-])c3)C=C2)c2ccccc2)cc1`, the compound was called inactive in assay [1], in assay [2], in assay [3], in assay [4], in assay [6] and in assay [7]. The outcome in assay [8], in assay [9] and in assay [10] was inactive. In assay [5], the AC50 is 51.2 µM (active).
Regarding `O=C1C(N(CO)C(=O)NCO)N(CO)C(=O)N1CO` (stereo not drawn), the result in [1], in assay [2], in assay [3], in [4], in assay [5] and in assay [6] was inactive. Besides, the outcome in assay [7], in assay [8], in assay [9] and in assay [10] was inactive.
As for `O=C1CCCN1CCO`, the outcome in assay [1], in assay [2], in assay [3], in assay [4], in assay [5] and in [6] was inactive. The compound was called inactive in assay [7], in [8], in [9] and in assay [10].
For the compound `CC(=O)Oc1ccc(C(C)=O)cc1`, the call in [1], in [2], in assay [3], in assay [4], in assay [5] and in assay [6] was inactive. For the same compound, the compound was called inactive in [7], in assay [8], in assay [9] and in assay [10].
With `C=CC=CC=CCCCCC`, the compound was classed as inactive in assay [1], in assay [2], in assay [3], in assay [4], in [5] and in [6]. For the same compound, the compound was classed as inactive in [7], in assay [8], in assay [9] and in assay [10].
With `O=c1[nH]nc(-c2ccc([N+](=O)[O-])o2)o1`, the result in assay [1], in assay [2], in [3], in assay [4], in assay [5] and in assay [7] was inactive. The outcome in assay [8], in assay [9] and in assay [10] was inactive. Moreover, the AC50 in assay [6] was 87.6 µM (active).
In the case of `CCN(CCC#N)c1ccc(N=Nc2c(Cl)cc([N+](=O)[O-])cc2Cl)cc1`, the compound was classed as inactive in [1], in assay [2], in assay [3], in [4], in assay [5] and in assay [7]. The compound was called inactive in [8], in assay [9] and in assay [10]. In [6], the AC50 was 27 µM (active).
